From PubChem
Many of the other results were omitted from the sample, so hits are more common in it than they were.
IDE exosite inh = exo-site inhibitors of human IDE, primary screen, biochemical, fluorescence anisotropy, probe displacement; Insulin-degrading enzyme (Homo sapiens), P14735; purified IDE, FL-6b probe fluorescence polarization; active compounds read low; z-score at 20 µM; 17,000 compounds, 6.3% hits; AID 1259349, 2017;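 active = z-score of -3 or lower, meaning strong loss of probe binding signal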;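 also: His-tagged human IDE residues 42-1019 made in E. coli with 30 nM FL-6b probe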
* = called active by the depositor; ! = repeats disagree.

SMILES	IDE exosite inh
Cn1cnc(S(=O)(=O)N2C[C@@H](O)COC[C@@H]3O[C@H](CC(=O)NCc4cccc(F)c4)CC[C@H]32)c1	-0.42
COc1ccc(C#Cc2ccc([C@@H]3[C@H](CO)N4C(=O)CN(C(=O)C5CCOCC5)C[C@@H]34)cc2)cc1	3.3
Cc1ccc(-c2ccc([C@H]3[C@H](CO)N4C(=O)CN(C(=O)NC(C)C)C[C@@H]34)cc2)cc1	-0.41
COc1ccccc1C#Cc1ccc([C@H]2[C@@H](CO)N3CCCCN(CCC(F)(F)F)C[C@@H]23)cc1	-6.9*
O=C(Nc1cccc(Cl)c1)N[C@@H]1CC[C@H](CCn2cc(Cc3ccccc3)nn2)O[C@@H]1CO	-0.79
CCC(=O)N1CCCCN2[C@H](C1)[C@@H](c1ccc(-c3cccc(C#N)c3)cc1)[C@@H]2CO	0.36
COc1ccc(C#Cc2ccc([C@H]3[C@@H](CO)N4CCCCN(C(=O)Nc5ccccc5)C[C@@H]34)cc2)cc1	0.82
CN(C)CC#Cc1ccc([C@H]2[C@@H](CO)N3CCCCN(C(=O)C4CCC4)C[C@H]23)cc1	0.063
COc1cccc(-c2ccc([C@@H]3[C@@H](CO)N4CCCCN(S(=O)(=O)c5cccs5)C[C@@H]34)cc2)c1	-3.2*
Cc1cccc(-c2ccc([C@@H]3[C@@H](CO)N4CCCCN(C(=O)c5ccncc5)C[C@@H]34)cc2)c1	-3.1*
COc1ccccc1-c1ccc([C@@H]2[C@@H](CO)N3CCCCN(C(=O)CN4CCOCC4)C[C@H]23)cc1	1.9
CN1C(=O)c2cc(NC(=O)Nc3ccccc3Cl)ccc2OC[C@@H]2O[C@H](CC(=O)O)CC[C@H]21	-0.65
COC(=O)c1ccc(CN2CC(=O)N3[C@H](CO)[C@@H](c4ccc(Br)cc4)[C@H]3C2)cc1	2.8
O=C(Nc1ccccc1F)N1CC(=O)N2[C@H](C1)[C@H](c1ccc(C#CC3CC3)cc1)[C@@H]2CO	-0.16
N#C[C@H]1[C@@H](c2ccccc2C2=CCCCC2)[C@H](CO)N1C(=O)c1cccc(F)c1	1.2
CN1C(=O)c2cc(NC(=O)C3CCOCC3)ccc2OC[C@@H]2O[C@H](CC(=O)NCC3CCCCC3)CC[C@@H]21	0.62
COc1cccc(-c2ccc([C@H]3[C@@H](CO)N4CCCCN(S(=O)(=O)c5cn(C)cn5)C[C@H]34)cc2)c1	-3.9*
CCS(=O)(=O)Nc1ccc2c(c1)C(=O)N(C)[C@@H]1CC[C@@H](CC(=O)N3CCN(C)CC3)O[C@H]1CO2	0.27
O=C(c1ccccn1)N1CC(=O)N2[C@H](CO)[C@@H](c3ccc(-c4cccc(F)c4)cc3)[C@H]2C1	1.5
O=C(C[C@H]1C[C@@H]2c3cc(NC(=O)NC4CCCC4)ccc3O[C@@H]2[C@@H](CO)O1)NCc1ccccc1F	-0.72
O=C(C[C@H]1C=C[C@H](NC(=O)CCN2CCCCC2)[C@@H](CO)O1)Nc1nccs1	-1.6
Cc1cccc(-c2ccc([C@@H]3[C@H]4CN(C(=O)c5cccnc5)CC(=O)N4[C@H]3CO)cc2)c1	-18*
Cc1noc(C)c1S(=O)(=O)N(C)C[C@H]1OCc2ccccc2-c2c(n(C)c3ccccc23)C(=O)N([C@@H](C)CO)C[C@H]1C	-0.39
CN(C)CC#Cc1ccc([C@H]2[C@@H](CO)N3C(=O)CN(C(=O)c4cccnc4)C[C@@H]23)cc1	2.9
O=C(C1CCC1)N1CC(=O)N2[C@H](C1)[C@H](c1ccc(C#CCc3ccccc3)cc1)[C@@H]2CO	-3*
SMILES	IDE exosite inh
CN1C(=O)c2cc(NC(=O)Cc3cccs3)ccc2OC[C@H]2O[C@H](CC(=O)NCCc3ccncc3)CC[C@H]21	-1.5
O=C(Cc1ccncc1)NCC[C@@H]1CC[C@@H](NS(=O)(=O)c2ccccc2Cl)[C@@H](CO)O1	1.8
N#C[C@H]1[C@H](c2ccccc2)[C@@H](CO)N1C(=O)Cc1ccccn1	2.8
O=C(Nc1cccc(F)c1)N1CC(=O)N2[C@H](CO)[C@H](c3ccc(C#CCC4CCCC4)cc3)[C@@H]2C1	2.9
CN1C(=O)c2cc(NC(=O)c3cnccn3)ccc2OC[C@@H]2O[C@H](CC(=O)N[C@H]3CCN(Cc4ccccc4)C3)CC[C@H]21	-0.92
O=C(C1CCOCC1)N1CC(=O)N2[C@H](C1)[C@@H](c1ccc(/C=C/c3ccccc3)cc1)[C@@H]2CO	-7.6*
C[C@@H](NC(=O)C[C@@H]1C=C[C@H](NC(=O)c2cccnc2)[C@@H](CO)O1)c1ccccc1	-0.72
Cc1ccccc1-c1ccc(C2[C@H]3CNC[C@@H]2N3S(=O)(=O)c2ccc(F)cc2)cc1 (stereo not given in full)	0.51
COc1ccc(S(=O)(=O)N2C[C@@H](O)COC[C@@H]3O[C@@H](CC(=O)N[C@H]4CCN(Cc5ccccc5)C4)CC[C@H]32)cc1	-0.73
O=C(C1CC1)N1CC(=O)N2[C@H](CO)[C@H](c3ccc(C#CCc4ccccc4)cc3)[C@H]2C1	-0.86
COc1cccc(-c2ccc([C@H]3[C@H]4CN(S(=O)(=O)c5cn(C)cn5)CCCCN4[C@H]3CO)cc2)c1	-0.71
O=C(Nc1ccccc1F)N1CC(=O)N2[C@@H](CO)[C@@H](c3ccc(C#Cc4ccccc4)cc3)[C@@H]2C1	-5.8*
CC(C)[C@@H]1C/C=C\CCNC(=O)[C@H](C)CC(=O)N1	2
CN1CCCCN2[C@@H](CO)[C@@H](c3ccc(/C=C/c4ccccc4)cc3)[C@@H]2C1	-6.8*
COC(=O)C[C@H]1C[C@H]2c3cc(NC(=O)c4ccc5c(c4)OCO5)ccc3O[C@H]2[C@H](CO)O1	-0.24
C[C@@H]1CN([C@@H](C)CO)C(=O)c2cc(-c3ccc(C#N)cc3)cnc2O[C@H]1CN(C)Cc1cccnc1	0.5
CN(C)CC(=O)N1CCCCN2[C@H](CO)[C@H](c3ccc(/C=C/c4ccccc4)cc3)[C@H]2C1	-11*
CN(C)C(=O)c1cccc(-c2ccccc2[C@@H]2[C@@H](C#N)N(C(=O)C3CCC3)[C@@H]2CO)c1	3.7
COc1ccc(S(=O)(=O)Nc2ccc3c(c2)CC(=O)N([C@H](C)CO)C[C@@H](C)[C@H](CN(C)C(=O)Nc2c(C)noc2C)O3)cc1	0.89
CN(C)CC(=O)N1CCCCN2[C@@H](CO)[C@@H](c3ccc(-c4cccnc4)cc3)[C@@H]2C1	0.12
C[C@@H]1CC(=O)N[C@@H](c2ccccc2)C/C=C\C[C@H](c2ccccc2)NC1=O	1.2
COc1ccccc1C#Cc1ccc([C@H]2[C@H](CO)N3CCCCN(CCC(F)(F)F)C[C@@H]23)cc1	-6.1*
CS(=O)(=O)N1CC(=O)N2[C@H](C1)[C@@H](c1ccc(C#Cc3ccc(F)cc3)cc1)[C@@H]2CO	-0.016
Cc1ccc(-c2ccc([C@@H]3[C@H](CO)N4CCCCN(C(=O)Nc5ccccc5)C[C@@H]34)cc2)cc1	4
O=C(Nc1ccccc1)N1CCCCN2[C@H](CO)[C@H](c3ccc(C#Cc4cccnc4)cc3)[C@@H]2C1	-4.2*
COc1ccc2c3c([nH]c2c1)[C@@H](CO)N(Cc1ccccc1F)CC31CCN(C(=O)C2CC2)CC1	-3.6*
C/C=C/c1ccc([C@H]2[C@@H](CO)N(S(C)(=O)=O)[C@@H]2CN(CC)C(=O)CC)cc1	2.8
O=C(C[C@H]1C[C@@H]2c3cc(NC(=O)c4ccc5c(c4)OCO5)ccc3O[C@@H]2[C@H](CO)O1)NCCN1CCCCC1	-1.1
Cc1ccc(-c2ccc([C@@H]3[C@H]4CN(C(=O)c5ccncc5)CCCCN4[C@H]3CO)cc2)cc1	-2.6
COc1cccc(-c2ccc([C@@H]3[C@@H](CO)N4CCCCN(S(=O)(=O)c5cn(C)cn5)C[C@H]34)cc2)c1	1.4
